Rows were chosen to be rich in hits. Some 7.5% of all compounds tested hit in one or more screens of this group.
KinaseGlo FLuc = blocks Kinase-Glo luciferase, a counter-screen artifact; Q27757; Kinase-Glo luciferase, ATP luminescence, 8 min; Potency, µM (doses to about 38.3 µM), most hits filed as inhibitors; hit rate 0.28% among 200,000; further: nearly all actives have a fitted effect of over 60% in size
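Light output from Kinase-Glo luciferase with luciferin and 10 uM ATP in 50 mM imidazole pH 7.2, KCl, MgCl2, Tween 20, BSA; compound pin-delivered, 8-min ambient incubation, then luminescence read.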
Rab9 prom act = Rab9 promoter activation; Potency, µM (highest dose often 9.22 µM), usual class: activators; Huh7 Rab9 promoter-luciferase reporter, luminescence, 24 h; hit rate 2.8% among 320,000; AID 485297; further: nearly all actives have a fitted effect of over 60% in size
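Rab9 promoter-driven luciferase in stably transfected Huh7 cells; 1500 cells/well rested 2 h, exposed to compound in DMSO for 24 h at 37 °C, 5% CO2. Luminescence read 10 min after adding luciferase reagent at ambient temperature.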
NPC1 prom act = activators of NPC1 promoter; Huh7 NPC1 promoter luciferase reporter, 24 h; Potency, µM (doses to about 9.22 µM), actives largely listed as activators; hit rate 2.4% among 320,000; further: nearly all actives have a fitted effect of over 60% in size
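Cells: Huh7 expressing luciferase under the NPC1 promoter, 1500/well. Seeded 2 h, compound added, incubated 24 h at 37 °C. Luciferase reagent, 10 min ambient, then luminescence.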
SMN2 splice enh = SMN2 splice variant enhancement | AID 1458 | hit rate 2.8% among 210,000 | HEK293 SMN2-luciferase splicing reporter, luminescence, 30-36 h | Potency, µM (top dose mostly 46.1 µM), hits mostly activators; further: nearly all actives have a fitted effect of over 55% in size
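HEK293 cells carry an SMN2 […]–luciferase reporter in which exon 7 inclusion puts luciferase in frame. Cells were plated 10-12 h before compound addition, then incubated 30-36 h at 37C. ONE-Glo luminescence was read; sodium butyrate at 4.5 mM final served as control.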
ELG1 genotox = genotoxicity induction in ELG1-luciferase HEK293T cells | Potency, µM (top dose mostly 46 µM), most hits filed as activators | HEK293T ELG1-luciferase reporter, luminescence, 16 h | hit rate 1.3% among 330,000 | AID 504466; further: nearly all actives have a fitted effect of over 60% in size
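Quantitative HTS format in 1536-well plates. HEK293T ELG1-luciferase reporter cells receive test compound and are incubated 16 hr at 37 °C, 5% CO2; ONE-Glo added, 30 min room temperature, then luminescence read.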
FLuc modulator = inhibits or activates purified firefly luciferase, miR-21 counter-screen; P08659; purified FLuc, Km substrates, luminescence inhibition; Potency, µM (doses to about 57.5 µM), hits mostly inhibitors; hit rate 6.9% among 360,000; AID 588342; further: nearly all actives have a fitted effect of over 55% in size
Target sequence (P08659 whole entry, looked up): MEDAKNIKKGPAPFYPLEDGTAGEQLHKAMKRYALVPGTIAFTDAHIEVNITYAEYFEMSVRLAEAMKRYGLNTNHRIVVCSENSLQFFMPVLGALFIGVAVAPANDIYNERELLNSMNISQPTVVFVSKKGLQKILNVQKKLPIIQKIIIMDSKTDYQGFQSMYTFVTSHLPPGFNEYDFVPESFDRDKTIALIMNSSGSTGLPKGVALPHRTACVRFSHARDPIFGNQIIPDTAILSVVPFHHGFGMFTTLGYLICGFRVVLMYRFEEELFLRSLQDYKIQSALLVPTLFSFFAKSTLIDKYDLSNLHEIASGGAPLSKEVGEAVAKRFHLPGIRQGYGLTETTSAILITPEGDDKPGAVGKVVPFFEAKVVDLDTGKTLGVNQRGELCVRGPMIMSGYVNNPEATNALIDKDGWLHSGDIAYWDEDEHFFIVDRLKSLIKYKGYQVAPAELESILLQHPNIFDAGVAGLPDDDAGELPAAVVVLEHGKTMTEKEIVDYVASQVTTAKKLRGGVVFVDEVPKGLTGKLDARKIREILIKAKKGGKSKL
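Biochemical qHTS of compounds, final roughly 60 µM downward over six points, against 10 nM purified firefly luciferase using Km concentrations of substrates (10 uM D-luciferin, 10 uM ATP) in Tris acetate pH 7.5 buffer; luminescence output.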
A number is an active result; – = inactive; ? = inconclusive; · = not tested or not shown; [ ] = dose if it differs, or a comment. The call rests on the fitted dose curve; in most records, active means well fitted curve in the direction sought with a large enough effect; inconclusive means small, poorly fitted or top-dose-only effect, or another doubt; inactive means no such curve, though single readings can be large; an effect the other way counts as inactive or inconclusive.

SMILES	KinaseGlo FLuc	Rab9 prom act	NPC1 prom act	SMN2 splice enh	ELG1 genotox	FLuc modulator
COc1cccc(CN2C(=O)c3ccccc3Sc3ccc(C(=O)OCc4ccco4)cc32)c1	·	·	·	·	·	–
COc1ccc(NC(=O)CSc2nc(N)c(C(=O)Nc3ccc(N(C)C)cc3)s2)cc1	–	3.16µM	?	–	?	1.35µM
CC(C)C(NC(=S)Nc1ccccc1)C(=O)O (stereo unspecified)	–	–	–	3.2µM	–	–
CCCS/C(N)=N/N=C/c1cc(C)ccc1O	–	?	3.2µM	–	6.5µM	2.4µM
COc1ccc(N(CC(=O)N/N=C(\C)CCc2ccccc2)S(=O)(=O)c2ccc(C)cc2)cc1	·	–	–	·	–	–
CCN(CC(=O)Nc1c(F)cccc1F)C(=O)c1ccc(N2CCCC2=O)cc1	·	–	–	·	–	–
O=C(Nc1ccccc1Cl)c1cc(=O)c2ccccc2o1	·	?	3.55µM	·	?	15.1µM
CC(=O)Nc1ccccc1OCC(=O)c1ccc2c(c1)OCO2	·	3.2µM	3.5µM	·	?	–
CN(C)/C=N/NC(=O)c1ccc(Cl)cc1	–	–	–	–	–	–
CCOC(=O)C1CCCN(C(=O)c2cc(-c3ccc(C)cc3)on2)C1 (stereo unspecified)	–	0.891µM	?	?	?	12µM
COc1cccc(C(=O)Nc2nnc(SCC(=O)NC3CC3)s2)c1	·	?	?	·	?	5.4µM
Cn1cc([N+](=O)[O-])c(C(=O)Nc2ccc(C3CCCCC3)cc2)n1	–	?	–	·	–	10.7µM
Oc1oc(-c2ccccc2)nc1C=NCc1ccccc1	–	–	?	–	21µM	17µM
COc1ccc(/C=C/C(=O)NCCN=C2NS(=O)(=O)c3ccccc32)cc1	–	–	–	–	–	15µM
CN(C)CCN(C(=O)c1ccc(N2C(=O)CCC2=O)cc1)c1nc2cc3c(cc2s1)OCCO3	–	–	–	·	–	?
COc1ccc(-c2cc(C(=O)Oc3ccc([N+](=O)[O-])cc3)c3ccccc3n2)cc1	–	–	–	?	–	5.36µM
O=C(N/N=C/C(Cl)=C/c1ccccc1)c1ccco1	–	1.41µM	2.24µM	·	?	5.36µM
O=C(O)c1ccc(-c2ccc(-c3ccccc3)cc2)o1	–	·	·	·	·	·
CC(/C=C/c1ccc2c(c1)OCO2)=N\NC(=O)c1cccc([N+](=O)[O-])c1	–	–	–	–	–	–
c1ccc(NC2=Nc3ccccc3CS2)cc1	–	3.2µM	1.8µM	11µM	?	2.7µM
C=C(C)CN=c1scc(C)n1/N=C/c1ccco1	–	–	–	–	–	–
Cc1ccccc1C(=O)Nc1cccc(C(=O)N/N=C/c2ccc3c(c2)OCO3)c1	·	?	–	·	–	3µM
Cc1sc2nc(-c3ccccn3)[nH]c(=O)c2c1-c1ccccc1	–	–	–	–	?	11µM
CCOc1cccc(C(=O)Nc2cc(-c3ccc(C)cc3)no2)c1	·	·	·	–	·	–
CC1C(=O)NN=C1C(=O)N/N=C\c1ccc(O)cc1O (stereo unspecified)	–	–	–	–	–	17µM
SMILES	KinaseGlo FLuc	Rab9 prom act	NPC1 prom act	SMN2 splice enh	ELG1 genotox	FLuc modulator
CC(CNC(=O)c1cc(COc2ccc3ncccc3c2)on1)c1ccccc1 (stereo unspecified)	·	–	–	·	–	–
COc1ccc(N=Nc2cc(C)ccc2O)cc1	·	0.398µM	1.12µM	·	3.66µM	0.477µM
Cc1ccc(-c2nc3c4ccccc4n(CC(=O)N4CCN(c5ccccc5F)CC4)c(=O)n3n2)cc1	·	·	·	·	·	–
COC(=O)c1cnc(SCc2ccc(Cl)cc2)n1C	–	?	–	·	–	?
Cc1ccc(C2=NN=C(NC(=O)CSc3nncn3C)SC2)cc1	–	1.41µM	2.24µM	8.91µM	?	2.39µM
Cc1cccc(C)c1NC(=O)CNC(=O)C(C)N(C)CC(=O)Nc1ccc(F)cc1 (stereo unspecified)	·	–	–	·	–	–
Cc1noc(NS(=O)(=O)c2ccc(NC(=O)c3ccc(OC(C)C)cc3)cc2)c1C	–	–	–	·	–	13.5µM
O=C(Nc1cccc2nsnc12)c1ccc(F)cc1	–	–	–	?	–	?
COc1ccc(CCNc2nc(-c3ccc(NC(C)=O)cc3)cs2)cc1OC	–	–	–	–	–	?
